Experimental data: PubChem BioAssay (EPA / NIEHS)
Calls of active or inactive are those of the source. The calls were made as follows: active = hit-call score of the fitted dose curve at least 0.9, where 1 is the maximum; inactive = score below 0.9.

What follows are molecules tested on solute carrier (SLC22A1), SLC22A1 (gene 6580) (assay: LTEA_HepaRG_SLC22A1: Life Technologies and Expression Analysis (LTEA) Assay for solute carrier (SLC22A1) using HepaRG (AID 2283524;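 as to AC50: TaqMan qRT-PCR normalized to ACTB GAPDH and POLR2A housekeeping genes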)). Details: mRNA level, 48 h; actives raise or lower the signal.
Experimental: LTEA_HepaRG is a cell based, multiplexed-readout assay that uses HepaRG, a human liver cell line, with measurements taken at 48 hours after chemical dosing on a 96-well plate.LTEA_HepaRG_SLC22A1 is one of 102 assay component(s) measured in the LTEA HepaRG cell culture assay. It is a marker of NR mediated transport.Data from the assay component LTEA_HepaRG_SLC22A1 was analyzed into 1 endpoint. This assay endpoint, LTEA_HepaRG_SLC22A1, was analyzed with bidirectional fitting relative to DMSO as the negative control and baseline of activity. Using a type of inducible reporter, measures of mRNA induction for gain or loss-of-signal activity can be used to understand regulation of transcription factor activity. To generalize the intended target to other relatable targets, this assay endpoint is annotated to the transporter intended target family, where the subfamily is organic cation transporter.
A total of 1060 chemcials from the ToxCast library were tested in eight-point concentration-response experiments. Cell culture and cytotoxicity assays were conducted at Thermo Fisher Scientific's Custom Services facility (Madison, WI). A single lot of human HepaRG cells (Thermo Fisher Scientific, Frederick, MD) was used for the cell culture experiments. 96-well format collagen type I coated plates of human HepaRG cells were prepared using established methods. Briefly, cryopreserved HepaRG cells were thawed, plated at a density of approximately 100,000 cells/well in HepaRG Thaw, Plate, and General Purpose media (HPRG770, Thermo Fisher Scientific), and incubated for 48 hours. 0.5% DMSO was selected as vehicle control to balance the requisite need of DMSO in HepaRG cultures to maintain differentiation (for example, baseline metabolism, proportions of hepatocytes vs. cholangiocytes), while enabling further hepatic receptor pathway activation (for example, PXR and CAR) in response to chemical exposure. 48 hours after plating, the culture medium was replaced with HepaRG Serum-Free Incudtion Media. Cells were exposed to each test chemical in duplicate and maintained in CO2 incubators for another 48 hours. Chemical plates were thawed to room temperature and 200x concentrations of treatment groups were prepared. 8-point conentration-reponse curves were made with the highest exposure at 100 uM, followed by half-log dilutions, all in 0.5% DMSO. Each test plate contained variouse controls, induction positive controls (1mM phenobarbital), cytotoxicity positive controls ([…] aflatoxin B1), vehicle controls (0.5% DMSO), and total lysis controls (0.5% DMSO). Cell morphology images were taken using an Essen IncuCyte FLR automated microscope, with six 96-well plates imaged in about 24 minutes. Images were captured and exported and JPEG files. Spent culture media was transfered to black-well plates for the LDH assay, and remaining media was sorted at -80 C for later use. Cells were treated with RLT buffer and frozen until shipped for gene expression analysis. Total RNA was isolated from the cell suspension in 75 uL of Buffer RLT (Qiagen, Germantown, MD 20874) by Quintiles/Expression Analysis (Durham, NC) using a custom isolation procedure. Total RNA from each plate well was transferred to a preamplification plate. Fluidigm's 96.96 Dynamic ArrayTM (Fluidigm, Amsterdam, the Netherlands) technology was used for gene expression analyses by quantitative reverse transcription polymerase chain reaction (qRT-PCR, performed by Quintiles/Expression Analysis, Durham, NC)89. Standard TaqManTM Assays (Applied Biosystems/ThermoFisher Scientific, Foster City, CA) were used to assess the expression of 93 genes selected based on their selectivity and sensitivity to important hepatic receptors known to be modulated by environmental chemicals; importance in human hepatocyte functionality; and hepatotoxicity. […]

| SMILES | outcome | AC50 |
| --- | --- | --- |
| O=S(=O)(O)c1ccc(N=Nc2c(O)ccc3cc(S(=O)(=O)O)ccc23)cc1 | inactive | – |
| CNC(C)=O | inactive | – |
| Cn1c(=O)c2[nH]cnc2n(C)c1=O | inactive | – |
| CCCCN1C(=O)[C@@H]([C@H](O)C2CCCCC2)NC(=O)C12CCN(Cc1ccc(Oc3ccc(C(=O)O)cc3)cc1)CC2 | – | 1.72 µM (active) |
| COCc1nnc(-c2ccc[n+]([O-])c2)n1-c1c(Cl)c(Cl)cc2[nH]c(=O)c(=O)[nH]c12 | inactive | – |
| CCCc1ccccc1 | inactive | – |
| CCCCCOC(C)=O | inactive | – |
| CC[C@H](C)C(=O)O[C@H]1C[C@H](O)C=C2C=C[C@H](C)[C@H](CC[C@@H](O)C[C@@H](O)CC(=O)O)[C@H]21 | inactive | – |
| C=CCc1cc(S(=O)(=O)c2ccc(O)c(CC=C)c2)ccc1O | – | 89 µM (active) |
| NC(=O)N(O)[C@@H]1COc2cc(OCc3ccccc3)ccc21 | inactive | – |
| O=C(NO)C1(NS(=O)(=O)c2ccc(Oc3ccc(F)cc3)cc2)CCOCC1 | – | 80.7 µM (active) |
| CCCCOC(=O)c1ccccc1 | inactive | – |
| C[C@]12C=CC(=O)C=C1CC[C@H]1[C@@H]3C[C@@H](O)[C@](O)(C(=O)CO)[C@@]3(C)C[C@H](O)[C@@]12F | inactive | – |
| O=S1(=O)CCCO1 | inactive | – |
| Cc1ncc([C@@H](CCCCCCc2ccc3c(n2)NCCC3)CC(=O)O)cn1 | inactive | – |
| CCCCCCCCN(C)C | inactive | – |
| c1ccc(C(O[C@@H]2CCCN(CCc3ccc4c(c3)OCO4)C2)c2ccccc2)cc1 | – | 79.2 µM (active) |
| CCCCCCCC1CCC(=O)O1 (stereo not given) | inactive | – |
| OC[C@H]1O[C@@H]2O[C@H]3[C@H](O)[C@@H](O)[C@@H](O[C@H]4[C@H](O)[C@@H](O)[C@@H](O[C@H]5[C@H](O)[C@@H](O)[C@@H](O[C@H]6[C@H](O)[C@@H](O)[C@@H](O[C@H]7[C@H](O)[C@@H](O)[C@@H](O[C@H]1[C@H](O)[C@H]2O)O[C@@H]7CO)O[C@@H]6CO)O[C@@H]5CO)O[C@@H]4CO)O[C@@H]3CO | inactive | – |
| CC(C)c1nnc2ccc(-c3ocnc3-c3cc(F)ccc3F)cn12 | – | 15.4 µM (active) |

| SMILES | outcome | AC50 |
| --- | --- | --- |
| O=c1[nH]cnc2c1ncn2[C@H]1CC[C@@H](CO)O1 | inactive | – |
| CCCCCCCCCC | inactive | – |
| Cc1nccn1-c1ccc(Sc2cccc(C3(C(N)=O)CCOCC3)c2)cc1 | – | 11.2 µM (active) |
| NC(=O)N1c2ccccc2C=Cc2ccccc21 | inactive | – |
| Cc1nc(-c2ccccn2)ncc1C(=O)Nn1cc(C)c2cc(F)ccc21 | – | 77.7 µM (active) |
| CCCCCCCCCCCCCCO | inactive | – |
| COc1cc2c(c(OC)c1OC)-c1ccc(OC)c(=O)cc1[C@@H](NC(C)=O)CC2 | – | 0.105 µM (active) |
| c1ccc2cc3ccccc3cc2c1 | inactive | – |
| OC[C@H]1O[C@@](CO)(O[C@H]2O[C@H](CO)[C@@H](O)[C@H](O)[C@H]2O)[C@@H](O)[C@@H]1O | inactive | – |
| CCOC(N)=O | inactive | – |
| CCOc1ccc2[nH]cc(C(=O)NCc3ccccc3)c(=O)c2n1 | inactive | – |
| CCn1nc(C)c2c1C(=O)NCC(c1ccc(O)cc1)=N2 | inactive | – |
| OCCNCCO | – | 50 µM (active) |
| OCC(CO)(CO)CO | inactive | – |
| Cc1ccc(S(=O)(=O)NC(=O)NN2CCCCCC2)cc1 | inactive | – |
| CCCCCCOC(=O)CC(CC(=O)OCCCCCC)(OC(=O)CCC)C(=O)OCCCCCC | inactive | – |
| CCN(CC)C(=S)SSC(=S)N(CC)CC | inactive | – |
| c1ccc2c(c1)-c1cccc3c1c-2cc1ccccc13 | – | 18.8 µM (active) |
| CCc1cccc(CC)c1N | inactive | – |
| O=C(O)c1ccc2c(c1)nc(C(=O)NC1CCN(C3CC3)CC1)n2Cc1cc(-c2ccc(Cl)s2)on1 | inactive | – |
